“And” between values parts separate entries of the source, which are not always exact repeats. Identical values can stand only once. Inconclusive results are not listed. A call without a number means that no potency is given here. The source holds several records for some structures; these can differ, active in one and inactive in another. The source made the active and inactive calls. Calls come from the whole dose curve.
The compounds below were run against Acetylcholinesterase (Homo sapiens) (UniProt P22303) (assay: Acetylcholinesterase (AChE) small molecule antagonists: fluorescence cell-based qHTS assay (AID 1347398; note: nearly all actives have a fitted effect of over 50% in size)). Conditions: SH-SY5Y cells; Potency: AChE activity; series mostly up to 115 µM.
Text: National Center for Advancing Translational Sciences [NCATS]
Division of Preclinical Innovation [DPI]
U.S. Environmental Protection Agency [EPA]
National Institutes of Environmental Health Sciences [NIEHS]
National Toxicology Program [NTP]
U.S. Food and Drug Administration [FDA]
Acetylcholinesterase (AChE) is the primary cholinesterase in the body that hydrolyzes a key neurotransmitter, acetylcholine. Inhibition of AChE activity can lead to neurotoxicity. Known inhibitors of AChE include organophosphorous pesticides (OP), chemical warfare agents, drugs, and various phytochemicals.
A homogenous cell-based assay using Amplitetrade mark Fluorimetric Acetylcholinesterase Assay Kit *Green Fluorescence* (AAT Bioquest, Sunnyvale, CA) was used to evaluate the chemicals in the Tox21 10K library that inhibit AChE activity. The assay uses Thiolite Green to quantify the thiocholine produced from the hydrolysis of acetylthiocholine by AChE from the SH-SY5Y cells. AChE can hydrolyze acetylthiocholine to create thiocholine. Thiolite Green is fluorescent when reacting with thiocholine. It has spectral properties similar to those of fluorescein. The fluorescence intensity of Thiolite Green is used to measure AChE activity. Its signal can be easily read by a fluorescence microplate reader at Ex/Em = 490/520 nm.
Tox21 Assay Protocol Summary:
For cell-based AChE assay, 2,000 SH-SY5Y cells in 4 uL/well were dispensed into black, clear-bottom 1536-well plates using a Multidrop Combi (Thermo Scientific) dispenser. The assay plates were incubated overnight at 37 C to allow cells to attach to the wells, followed by the transfer of 23 nL compound or DMSO (vehicle control) by a Pintool station (Wako Automation, CA). The plates were incubated for 30 min at 37 C and 5% CO2, followed by the addition of 4 uL of detection cocktail solution (ThioliteGreen, acetylthiocholine) into each well using Flying Reagent Dispenser (Beckman Coulter, CA) and then following 40 min incubation at room temperature. Fluorescent intensity (Ex/Em = 490/520 nm) was measured using an Envision plate reader (PerkinElmer, MA).
Potency is the fitted concentration of half-maximal effect.

Chain of Acetylcholinesterase (Homo sapiens) (P22303 whole entry, looked up): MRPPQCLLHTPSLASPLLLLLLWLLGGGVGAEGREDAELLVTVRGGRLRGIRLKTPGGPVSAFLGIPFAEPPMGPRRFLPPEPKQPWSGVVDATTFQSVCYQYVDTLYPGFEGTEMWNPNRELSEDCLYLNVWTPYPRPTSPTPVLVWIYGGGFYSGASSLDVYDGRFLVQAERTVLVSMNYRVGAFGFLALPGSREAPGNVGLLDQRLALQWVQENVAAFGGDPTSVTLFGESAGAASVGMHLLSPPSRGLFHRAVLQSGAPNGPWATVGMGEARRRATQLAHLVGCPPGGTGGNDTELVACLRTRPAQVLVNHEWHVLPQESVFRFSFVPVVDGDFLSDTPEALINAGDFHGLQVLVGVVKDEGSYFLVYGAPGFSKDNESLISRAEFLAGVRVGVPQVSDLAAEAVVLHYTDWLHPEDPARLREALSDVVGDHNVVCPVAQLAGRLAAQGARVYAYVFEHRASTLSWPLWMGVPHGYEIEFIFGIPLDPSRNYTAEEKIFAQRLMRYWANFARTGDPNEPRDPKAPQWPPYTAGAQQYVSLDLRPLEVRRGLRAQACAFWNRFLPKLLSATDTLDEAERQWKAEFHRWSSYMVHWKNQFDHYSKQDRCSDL

SMILES | Potency
Nc1c(Cl)cc([N+](=O)[O-])cc1Cl | inactive
Cc1ccccc1[N+](=O)[O-] | inactive
N#CC(Br)Br | inactive
Nc1ccc(Cl)cc1N | inactive
O=C(CCl)c1ccccc1 | inactive
CC(C)(OOC(C)(C)c1ccccc1)c1ccccc1 | inactive
CCCCC(CC)COC(=O)Cl (stereo not given) | inactive
C=C(C)[C@H]1Cc2c(ccc3c2O[C@@H]2COc4cc(OC)c(OC)cc4[C@@H]2C3=O)O1 | inactive
CCCCCCCCOC(=O)c1ccccc1C(=O)OCCCCCCCC | inactive
C=CCc1ccc(OC)cc1 | inactive
COP(=S)(OC)Oc1cc(Cl)c(Cl)cc1Cl | inactive
C1=Cc2cccc3cccc1c23 | inactive
O=C(O)CC[N+](=O)[O-] | inactive and 7.96 µM (active)
C#CCOS(=O)OC1CCCCC1Oc1ccc(C(C)(C)C)cc1 (stereo not given) | inactive
CCC(C)c1cc([N+](=O)[O-])cc([N+](=O)[O-])c1O (stereo not given) | inactive
CCCCOCCOP(=O)(OCCOCCCC)OCCOCCCC | inactive
CCN(N=O)C(N)=O | inactive
Nc1ccncc1 | inactive
N#Cc1cc(Br)c(O)c(Br)c1 | inactive
CCC(C)(c1ccc(O)cc1)c1ccc(O)cc1 | inactive

SMILES | Potency
Oc1cc(Cl)ccc1Cl | inactive
CC(C)N(C(=O)SCC(Cl)=C(Cl)Cl)C(C)C | inactive
COc1ccc(C=O)cc1 | inactive
Cc1ccc(N)c(N)c1 | inactive
COP(=S)(OC)Oc1ccc([N+](=O)[O-])cc1 | inactive and 35.6 µM (active)
Cc1cc(C)cc(C)c1 | inactive
CCCCN(CCCC)N=O | 12.1 µM (active) and inactive
CC(C)=CC1C(C(=O)OCc2coc(Cc3ccccc3)c2)C1(C)C (stereo not given) | inactive
O=P(Oc1ccccc1)(Oc1ccccc1)Oc1ccccc1 | 2.51 µM (active) and 3.56 µM (active)
CCC(CC)Nc1c([N+](=O)[O-])cc(C)c(C)c1[N+](=O)[O-] | inactive
c1ccc(P(c2ccccc2)c2ccccc2)cc1 | inactive
c1ccc(-c2cccc(-c3ccccc3)c2)cc1 | inactive
CCN(CC)N=O | inactive
CCOC(=O)C(C)OC(=O)c1cc(Oc2ccc(C(F)(F)F)cc2Cl)ccc1[N+](=O)[O-] (stereo not given) | inactive
CC(C)C(=O)OCC(C)(C)C(OC(=O)C(C)C)C(C)C (stereo not given) | inactive
CCOCN(C(=O)CCl)c1c(C)cccc1CC | inactive
Nc1ccc(-c2ccccc2)cc1 | inactive
Oc1c(Cl)c(Cl)c(Cl)c(Cl)c1Cl | inactive
O=S(=O)(Oc1ccc(Cl)cc1)c1ccc(Cl)cc1 | inactive
CCCCCCCCC(=O)NCc1ccc(O)c(OC)c1 | inactive

From PubChem BioAssay (Tox21)
